Source: PubChem
TRPM1 prom inh = inhibitors of MITF-dependent TRPM1 promoter reporter, primary screen, cell-based, SK-MEL-5, single point, luciferase; SK-MEL-5 TRPM1 promoter luciferase, 24 h; inhibition, % at 12.5 µM; 0.83% of 330,000 active; AID 488899, 2010;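 active means mean inhibition across replicates of 60% or more, whatever share of single replicates reaches that level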
Shn3 inh set2 = reduction of Shn3 3'UTR firefly luciferase signal, primary screen, Schnurri-3 inhibitor project, cell-based, Clone20 osteoblasts, set 2. Clone20 osteoblast Shn3 3'UTR firefly luciferase, 24 h. inhibition, % at 12.5 µM. 0.52% of 360,000 active;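 active means mean inhibition of at least 75% with every replicate also reaching 75%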;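 further: 0% = median of neutral control wells and 100% = pilot-screen positive control compound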
HIF-2a block = HIF-2a reporter inhibitors, primary screen, luminescence, 786-0 RCC cells; inhibition, % at 18.8 µM; 786-0 RCC cells HIF-2a reporter, luciferase luminescence, overnight; 0.72% of 360,000 active; AID 624352, 2012;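 active means inhibition of the luminescence signal of 40% or more relative to plate controls, in a single-dose primary screen at 18.75 µM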
KKLEB tox = cytotoxicity in KKLEB CF airway cells, primary screen, cytotoxicity control for CF NF-kB inhibitor project, cell-based, uHTS, fluorescence assay plates. KKLEB CF airway cells viability, ATPlite luminescence, overnight; active compounds read low; cells stimulated with P. aeruginosa culture filtrate. activity change (cytotoxicity), % at 5 µM. 0.36% of 360,000 active. AID 602141, 2011;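 active means corrected activity change at or below -50% at 5 µM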
Peg3 prom inh = Peg3 promoter-driven luciferase inhibitors, primary screen, cell-based, HeLa, luciferase luminescence; 1.7% of 360,000 active; inhibition, % at 20 µM; HeLa PEG-Prom luciferase reporter, overnight;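 active means inhibition of at least 50% at 20 µM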
CF NFkB inh = inhibitors of PAF-induced NF-kB signaling, primary screen, cell-based, GFP fluorescence, uHTS; KKLEB NF-kB-GFP reporter, GFP fluorescence overnight; inhibition, % at 5 µM; 0.86% of 360,000 active; AID 588850, 2011;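 active means at least 50% inhibition at 5 µM, scaled per plate between neutral and stimulator controls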;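 further: PAF is a Pseudomonas aeruginosa culture filtrate used as stimulus; plate controls were PAF-stimulated DMSO wells for no effect and unstimulated DMSO wells for full effect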
Numbers without * were called inactive. This is a sample that favours compounds with a hit; in the whole collection about 2.8% have one here.

What do the screens show for `NC(COCc1ccccc1)c1csc(Nc2ccccn2)n1` (stereo not given)?
Shn3 inh set2: 2.8; HIF-2a block: -31.5; KKLEB tox: -5.9; Peg3 prom inh: -16.7; CF NFkB inh: 13.2

What do the screens show for `O=C(Oc1c(Cl)cc(Cl)c2cccnc12)c1cccs1`?
TRPM1 prom inh: 13.2; Shn3 inh set2: 18.2; HIF-2a block: -6.2; KKLEB tox: 18.2; Peg3 prom inh: 28.6; CF NFkB inh: 0.6

How did O=CNc1cc(-c2ccc(C(=O)NC3CC3)cc2)cn2c(-c3ccccc3)cnc12 do in these assays?
Shn3 inh set2: -4.2; HIF-2a block: -52.4; KKLEB tox: -17.2; Peg3 prom inh: 60.6*; CF NFkB inh: 22.6

Results for Cc1ccc(-c2csc(NC(=O)CSc3nnc4c(n3)[nH]c3ccccc34)n2)cc1 ?
TRPM1 prom inh: 20.0; Shn3 inh set2: 34.1; HIF-2a block: -31.4; KKLEB tox: -12.0; Peg3 prom inh: 55.9*; CF NFkB inh: 20.5

Results for O=Nc1c(O)n(Cc2ccc(Cl)cc2)c2ccccc12 ?
TRPM1 prom inh: 12.0; Shn3 inh set2: 7.2; HIF-2a block: 21.3; KKLEB tox: 12.4; Peg3 prom inh: 29.9; CF NFkB inh: 30.4

How did CNc1ccc(Br)cc(C(=O)/C=C/c2cccc(OC)c2OC)c1=O do in these assays?
TRPM1 prom inh: 12.6; Shn3 inh set2: -30.3; HIF-2a block: 13.3; KKLEB tox: -0.6; Peg3 prom inh: 7.0; CF NFkB inh: 0.3

How did CCCC(NCC(O)COc1ccc(-c2ccccc2)cc1)c1ccccc1 (stereo not given) do in these assays?
TRPM1 prom inh: 40.5; Shn3 inh set2: 31.7; HIF-2a block: -14.9; KKLEB tox: -15.8; Peg3 prom inh: 78.8*; CF NFkB inh: 10.8

How did CCOC(=O)O[C@]1(C(=O)COC(=O)CC)CC[C@H]2[C@@H]3CCC4=CC(=O)C=C[C@]4(C)[C@H]3[C@@H](O)C[C@@]21C do in these assays?
TRPM1 prom inh: -1.2; Shn3 inh set2: 8.8; HIF-2a block: 15.7; KKLEB tox: 9.3; Peg3 prom inh: -30.4; CF NFkB inh: 76.7*

What do the screens show for `O=C(c1ccc(CS(=O)c2ccccc2Cl)o1)N1CCN(c2ccccn2)CC1` (stereo not given)?
TRPM1 prom inh: 26.7; Shn3 inh set2: 1.1; HIF-2a block: -4.1; KKLEB tox: 1.5; Peg3 prom inh: 35.2; CF NFkB inh: 16.8

How did COCCCNC(=O)[C@@H](Cc1ccccc1)NC(=O)CC[C@H]1O[C@@H](n2ccc(=O)[nH]c2=O)[C@H](O)[C@@H]1O do in these assays?
Shn3 inh set2: -10.6; HIF-2a block: 1.8; KKLEB tox: -1.1; Peg3 prom inh: -8.0; CF NFkB inh: 6.1

Results for Fc1ccc(-[n+]2nc(Nc3ccccc3)sc2-c2c(Cl)cccc2Cl)cc1 ?
TRPM1 prom inh: 8.4; Shn3 inh set2: 19.3; HIF-2a block: -3.4; KKLEB tox: -2.0; Peg3 prom inh: 58.7*; CF NFkB inh: 32.4

How did CN=C1c2cc3cc(OC)ccc3n2CCN1Cc1ccccc1 do in these assays?
TRPM1 prom inh: 5.5; Shn3 inh set2: 89.7*; HIF-2a block: 15.3; KKLEB tox: -16.3; Peg3 prom inh: 3.2; CF NFkB inh: 6.0

Results for NC(CCc1ccccc1)c1csc(NC(=O)Nc2cccc(C(F)(F)F)c2)n1 (stereo not given) ?
Shn3 inh set2: 62.5; HIF-2a block: 5.9; KKLEB tox: -6.2; Peg3 prom inh: 94.5*; CF NFkB inh: 15.8

How did COc1cc(-c2coc3c(C(=O)NCc4ccc(OC)c(OC)c4)cccc23)ccc1O do in these assays?
Shn3 inh set2: 71.2; HIF-2a block: -159.5; KKLEB tox: -32.0; Peg3 prom inh: 51.2*; CF NFkB inh: 4.4

How did O=C(O)c1cccc(NC(=O)c2cccc(NC(=O)C3CCCO3)c2)c1 (stereo not given) do in these assays?
TRPM1 prom inh: 59.4; Shn3 inh set2: -3.1; HIF-2a block: 46.6*; KKLEB tox: 0.9; Peg3 prom inh: 47.6; CF NFkB inh: -20.3

How did COc1ccc(-c2cc(C(F)(F)F)nc(S(=O)(=O)CCCC(=O)Nc3cc(C)on3)n2)cc1OC do in these assays?
TRPM1 prom inh: 41.3; Shn3 inh set2: 55.0; HIF-2a block: -54.7; KKLEB tox: -74.8*; Peg3 prom inh: 110.9*; CF NFkB inh: 102.3*

What do the screens show for `CCN=C1S/C(=C\c2cc(OCC)c(O)cc2Br)C(=O)N1CC`?
TRPM1 prom inh: -14.6; Shn3 inh set2: 12.6; HIF-2a block: 15.2; KKLEB tox: -28.7; Peg3 prom inh: 51.2*; CF NFkB inh: 46.6

Results for COc1ccc(N/N=C(\C#N)C(=N)SCc2ccccc2)cc1 ?
TRPM1 prom inh: 25.9; Shn3 inh set2: -37.4; HIF-2a block: 9.8; KKLEB tox: -13.7; Peg3 prom inh: 41.5; CF NFkB inh: 78.5*

What do the screens show for `O=C(N/N=C/c1cccs1)c1cncc(Br)c1`?
TRPM1 prom inh: -1.1; Shn3 inh set2: -2.2; HIF-2a block: -10.2; KKLEB tox: -6.9; Peg3 prom inh: -19.8; CF NFkB inh: -18.4

What do the screens show for `O=[N+]([O-])c1ccc(-[n+]2ccc3ccccc3c2)c([N+](=O)[O-])c1`?
TRPM1 prom inh: 89.2*; Shn3 inh set2: -66.0; HIF-2a block: 34.4; KKLEB tox: -81.0*; Peg3 prom inh: 95.5*; CF NFkB inh: 81.8*

Results for CCOc1ccc(NC2=CC(=O)C(=O)c3ccccc32)cc1 ?
TRPM1 prom inh: 102.3*; Shn3 inh set2: 11.9; HIF-2a block: -105.6; KKLEB tox: -13.4; Peg3 prom inh: -53.6; CF NFkB inh: 80.5*

How did CC(C)C(N)c1csc(NC(=O)Nc2ccc(OC(F)(F)F)cc2)n1 (stereo not given) do in these assays?
Shn3 inh set2: -2.7; HIF-2a block: -33.8; KKLEB tox: -5.8; Peg3 prom inh: 97.1*; CF NFkB inh: 32.8

What do the screens show for `CSc1nc(-c2ccc(C)cc2)nc(C(Cl)Cl)n1`?
TRPM1 prom inh: 77.3*; Shn3 inh set2: 6.6; HIF-2a block: 2.0; KKLEB tox: -19.3; Peg3 prom inh: 101.8*; CF NFkB inh: 6.3

Results for COc1ccccc1C(=O)Nc1c(C(=O)N(CCN(C)C)Cc2ccco2)oc2ccccc12 ?
TRPM1 prom inh: -3.5; Shn3 inh set2: 4.7; HIF-2a block: -2.8; KKLEB tox: -31.2; Peg3 prom inh: 92.3*; CF NFkB inh: 12.8

Results for O=C(O)C(CCC(C(=O)O)c1ccccc1)c1ccccc1 (stereo not given) ?
TRPM1 prom inh: -4.0; Shn3 inh set2: 7.8; HIF-2a block: -7.7; KKLEB tox: 5.3; Peg3 prom inh: -15.0; CF NFkB inh: 2.5
